Among the data in PubChem BioAssay are composite z-score values, retold here.

The test system of the first assay is Plasmodium falciparum Sir2 (PF13_0152, Sir2A). As to the kind of experiment: Plasmodium falciparum Sir2A binding compounds – biochemical, small-molecule microarray, 635 nm fluorescence, primary screen (AID 1098).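 Also: score merges spot fluorescence intensity with its signal-to-noise ratio.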 The settings on record: fluorescence 635 nm, higher = more signal.
Compound `C=C(CCCC)/C(=C/C[C@@H](OC(=O)c1ccncc1)c1ccccc1OCCO)c1cnc2ccccc2c1` gave a composite z-score of 1.26.

`O=C1c2ccccc2[C@](Cc2ccccc2I)(C(=O)NCC(F)(F)F)[C@H](c2ccc(CO)cc2)N1C1CCCCC1`: the composite z-score came to 1.6.

`CC(C)N1C(=O)C[C@@](C(=O)NCCCN(C)C)(c2ccc([N+](=O)[O-])cc2)[C@H]1c1ccc(CO)cc1` came in with a composite z-score of -0.133.

As to `C=C[C@@H](COC(C)=O)N(C(=O)OC(C)(C)C)S(=O)(=O)c1ccc(Br)cc1`, the composite z-score is 0.732.

In turn, `CC1CC/C=C\[C@H]2OC34C=CCN(c5ccc(Cl)cc5)C(=O)[C@H]3N(CCCCCO)C(=O)[C@]4(C)C2C(=O)O1` (stereo partly specified) displayed a composite z-score of 0.925.

With `O=C1O[C@H](c2ccccc2)[C@H](c2ccccc2)N2[C@H]1[C@@H](C(=O)Nc1nc3ccccc3s1)[C@]1(C(=O)Nc3ccc(C#CCCO)cc31)[C@H]2c1ccc(O)cc1`, the composite z-score worked out at 0.915.

`COCCOC(=O)N1C(=O)[C@@]2(c3cc(C#CC4(O)CCCCCC4)ccc31)[C@H](c1ccc(O)cc1)N1[C@H](c3ccccc3)[C@H](c3ccccc3)OC(=O)[C@H]1[C@@H]2C(=O)NC[C@H](O)c1ccccc1` had a composite z-score of 0.355.

For `O=C1O[C@@H](c2ccccc2)[C@@H](c2ccccc2)N2[C@@H](c3ccccc3OCCO)[C@]3(C(=O)Nc4ccc(C#CCCO)cc43)[C@@H](C(=O)N3CCCCCCC3)[C@H]12`, the composite z-score was 2.19.

`COc1ccc([Si](C)(C)[C@@H]2[C@@H](CCO)O[C@]3(C(=O)N(Cc4ccc(N5CCCCC5=O)cc4)c4ccccc43)[C@H]2C)cc1` registered a composite z-score of 1.15.

With `O=C(NCC(F)(F)F)[C@@H]1c2ccccc2C(=O)N(Cc2cc(F)cc(C(F)(F)F)c2)[C@H]1c1ccc(CO)cc1`, the composite z-score is 0.251.

Regarding `Cc1ccccc1C(O)C1C=CC2C(=O)N(C)C(=O)C2N1N(c1ccccc1)c1ccccc1` (stereo unspecified), the composite z-score was -0.167.

Regarding `O=C(CS)NCCCCCCNC(=O)[C@H]1C[C@H]2C(=O)N[C@@H](Cc3ccccc3)C(=O)N2[C@H]1c1ccc(O)cc1`, the composite z-score was found to be 1.67.

For `C=CCN1Cc2ccccc2[C@H]2OC(c3ccc(OCCCO)cc3)=N[C@@]2(CC=C)C1=O`, the composite z-score turned out to be 0.911.

Consider `CO[C@]12C=C(Br)[C@@H](C[C@@H]1c1cccc(C)c1)[C@@]1(CO1)C2=O`, for which the composite z-score was found to be 1.53.

On to `C=CC[C@]1(C(=O)O)COC(c2ccc(OCCCO)cc2)=N1`, for which the composite z-score was 1.58.

In the case of `CCOC(=O)[C@H]1[C@@H]2C(=O)N3CCC[C@H]3[C@H](O[Si](C(C)C)(C(C)C)C(C)C)[C@H]2C=C2CCN(S(=O)(=O)c3ccc(C)cc3)C[C@H]21`, the composite z-score came to 0.779.

`CN(C)CCCCNC(=O)[C@@H]1C[C@@H]2C(=O)N[C@@H](Cc3ccccc3)C(=O)N2[C@@H]1c1cccc(OCCO)c1` gave a composite z-score of 0.769.

With `C=C(C)C1CCC(C(O)C2C=CC3C(=O)N(C)C(=O)C3N2N2CCCCC2)CC1` (stereo unspecified), the composite z-score came out at 0.925.

In turn, `CN1C(=O)C2C=CC(C(O)c3ccccn3)N(N(c3ccccc3)c3ccccc3)C2C1=O` (stereo unspecified) showed a composite z-score of 1.44.

Turning to `CN(C)CCCNC(=O)[C@@]1(C)c2ccccc2C(=O)N(Cc2ccccc2)[C@H]1c1ccc(CO)cc1`, the composite z-score was determined as 1.71.

`C=CCNC(=O)[C@@H]1[C@H]2C(=O)O[C@H](c3ccccc3)[C@H](c3ccccc3)N2[C@H](c2ccc(O)cc2)[C@@]12C(=O)N(C(=O)OCCOC)c1ccc(C#CC3(O)CCCCCC3)cc12`: the composite z-score was determined as 0.482.

Regarding `CN(C)C(=O)[C@@]1(Cc2ccccc2CN=[N+]=[N-])N=C(c2ccc(OCCCO)cc2)O[C@H]1c1ccccc1CN=[N+]=[N-]`, the composite z-score came to 1.03.

`O=C1O[C@@H](c2ccccc2)[C@@H](c2ccccc2)N2[C@@H](c3ccc(O)cc3)[C@]3(C(=O)Nc4ccc(C#CC5=CCCCC5)cc43)[C@@H](C(=O)NC[C@H](O)c3ccccc3)[C@H]12` had a composite z-score of 1.12.

As to `CC(C)(C)OC(=O)CC[C@]1(C(=O)NCc2ccccc2)N=C(c2ccc(OCCCO)cc2)O[C@H]1c1ccccc1CN=[N+]=[N-]`, the composite z-score worked out at 1.45.

Take `CC(C)C[C@@H]1NC(=O)[C@@H]2C[C@H](C(=O)NCCCCN(C)C)[C@H](c3cccc(OCCO)c3)N2C1=O`: the composite z-score turned out to be 1.66.

System in another assay: not listed separately
Kind of assay: probe aDKK1 binding to arrayed compounds – biochemical, biotinylated probe, 635/667 nm fluorescence, primary screen (AID 1099).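 Also: score merges 667nm spot fluorescence with signal to noise across triplicate slides; reference of the scale not given here.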 As to conditions: small-molecule microarray, higher = more signal.
Turning to `COCCOC(=O)N1C(=O)[C@@]2(c3cc(C#CC4=CCCCC4)ccc31)[C@H](C(N)=O)[C@H]1C(=O)O[C@H](c3ccccc3)[C@H](c3ccccc3)N1[C@@H]2c1ccccc1OCCO`, the composite z-score was 0.195.

With `O=C1NC(=O)C2C1C=CC(C(O)c1ccco1)N2Nc1ccccn1` (stereo unspecified), the composite z-score is -0.0191.

The compound `CCCCN1CC=CC23O[C@@H]4/C=C\CCC(C)OC(=O)C4[C@H]2C(=O)N(C(CO)C(C)C)[C@@H]3C1=O` (stereo partly specified) gave a composite z-score of -0.207.

In the case of `CC=CC(O)C1C=CC2C(=O)N(c3ccccc3)C(=O)C2N1Nc1ccccc1F` (stereo unspecified), the composite z-score stood at 1.24.

The compound `COc1ccccc1CN1C(=O)c2ccccc2[C@](Cc2ccccc2I)(C(=O)NCC(F)(F)F)[C@@H]1c1ccc(CO)cc1` came in with a composite z-score of 0.984.

For the compound `O=C1NC(=O)C2C1C=CC(C(O)c1c(F)cccc1Cl)N2Nc1ccc(Cl)cc1Cl` (stereo unspecified), the composite z-score is 1.4.

On to `COC(=O)[C@@]1(Cc2ccccc2)[C@H]2c3cc(C(=O)N(C)C)n(CCc4ccc(O)c(OC)c4)c3C[C@H]2CN1C(=O)c1ccccc1`, for which the composite z-score came out at 1.32.

As to `CCCNC(=O)[C@@H]1c2ccccc2C(=O)N(C(C)C)[C@H]1c1ccc(CO)cc1`, the composite z-score amounted to 0.02.

Regarding `[N-]=[N+]=Nc1ccccc1[C@H]1OC(c2ccc(OCCCO)cc2)=N[C@@]1(Cc1ccccc1)C(=O)N1CCCCC1`, the composite z-score came to 1.04.

Consider `C=CCC(OC(C)=O)[C@@H]1[C@@H](N(Cc2cccc3ccccc23)C(=O)Cc2ccc(F)cc2)c2cc(OCCCO)ccc2N1C(=O)c1ccc2ccccc2n1` (stereo partly specified), for which the composite z-score was 0.195.

`C[N+](C)(C)CCCC[C@@H]1NC(=O)[C@H]2C[C@@H](C(=O)NCCCCCCN)[C@@H](c3ccc(O)cc3)N2C1=O` displayed a composite z-score of 0.608.

Turning to `C=C(CCCC)/C(=C/C[C@@H](OC(=O)c1ccncc1)c1ccccc1OCCO)c1cnc2ccccc2c1`, the composite z-score was determined as 0.276.

Take `O=C1c2ccccc2[C@](Cc2ccccc2I)(C(=O)NCC(F)(F)F)[C@H](c2ccc(CO)cc2)N1C1CCCCC1`: the composite z-score was determined as 0.663.

Turning to `CC(C)N1C(=O)C[C@@](C(=O)NCCCN(C)C)(c2ccc([N+](=O)[O-])cc2)[C@H]1c1ccc(CO)cc1`, the composite z-score is -0.253.

On to `C=C[C@@H](COC(C)=O)N(C(=O)OC(C)(C)C)S(=O)(=O)c1ccc(Br)cc1`, for which the composite z-score stood at 0.311.

`CC1CC/C=C\[C@H]2OC34C=CCN(c5ccc(Cl)cc5)C(=O)[C@H]3N(CCCCCO)C(=O)[C@]4(C)C2C(=O)O1` (stereo partly specified) returned a composite z-score of -0.153.

As to `O=C1O[C@H](c2ccccc2)[C@H](c2ccccc2)N2[C@H]1[C@@H](C(=O)Nc1nc3ccccc3s1)[C@]1(C(=O)Nc3ccc(C#CCCO)cc31)[C@H]2c1ccc(O)cc1`, the composite z-score is 0.39.

The compound `COCCOC(=O)N1C(=O)[C@@]2(c3cc(C#CC4(O)CCCCCC4)ccc31)[C@H](c1ccc(O)cc1)N1[C@H](c3ccccc3)[C@H](c3ccccc3)OC(=O)[C@H]1[C@@H]2C(=O)NC[C@H](O)c1ccccc1` displayed a composite z-score of 0.655.

As for `O=C1O[C@@H](c2ccccc2)[C@@H](c2ccccc2)N2[C@@H](c3ccccc3OCCO)[C@]3(C(=O)Nc4ccc(C#CCCO)cc43)[C@@H](C(=O)N3CCCCCCC3)[C@H]12`, the composite z-score was found to be 3.2.

`COc1ccc([Si](C)(C)[C@@H]2[C@@H](CCO)O[C@]3(C(=O)N(Cc4ccc(N5CCCCC5=O)cc4)c4ccccc43)[C@H]2C)cc1` yielded a composite z-score of -0.128.

As for `O=C(NCC(F)(F)F)[C@@H]1c2ccccc2C(=O)N(Cc2cc(F)cc(C(F)(F)F)c2)[C@H]1c1ccc(CO)cc1`, the composite z-score is -0.0632.

The compound `Cc1ccccc1C(O)C1C=CC2C(=O)N(C)C(=O)C2N1N(c1ccccc1)c1ccccc1` (stereo unspecified) gave a composite z-score of 0.858.

The compound `O=C(CS)NCCCCCCNC(=O)[C@H]1C[C@H]2C(=O)N[C@@H](Cc3ccccc3)C(=O)N2[C@H]1c1ccc(O)cc1` displayed a composite z-score of -0.249.

`C=CCN1Cc2ccccc2[C@H]2OC(c3ccc(OCCCO)cc3)=N[C@@]2(CC=C)C1=O`: the composite z-score is 0.406.

In turn, `CO[C@]12C=C(Br)[C@@H](C[C@@H]1c1cccc(C)c1)[C@@]1(CO1)C2=O` registered a composite z-score of -0.306.

Take `C=CC[C@]1(C(=O)O)COC(c2ccc(OCCCO)cc2)=N1`: the composite z-score is -0.133.

As for `CCOC(=O)[C@H]1[C@@H]2C(=O)N3CCC[C@H]3[C@H](O[Si](C(C)C)(C(C)C)C(C)C)[C@H]2C=C2CCN(S(=O)(=O)c3ccc(C)cc3)C[C@H]21`, the composite z-score is -0.341.

Consider `CN(C)CCCCNC(=O)[C@@H]1C[C@@H]2C(=O)N[C@@H](Cc3ccccc3)C(=O)N2[C@@H]1c1cccc(OCCO)c1`, for which the composite z-score worked out at 0.0115.

`C=C(C)C1CCC(C(O)C2C=CC3C(=O)N(C)C(=O)C3N2N2CCCCC2)CC1` (stereo unspecified) returned a composite z-score of 0.145.

The compound `CN1C(=O)C2C=CC(C(O)c3ccccn3)N(N(c3ccccc3)c3ccccc3)C2C1=O` (stereo unspecified) returned a composite z-score of -0.16.

`CN(C)CCCNC(=O)[C@@]1(C)c2ccccc2C(=O)N(Cc2ccccc2)[C@H]1c1ccc(CO)cc1` returned a composite z-score of -0.719.

Turning to `C=CCNC(=O)[C@@H]1[C@H]2C(=O)O[C@H](c3ccccc3)[C@H](c3ccccc3)N2[C@H](c2ccc(O)cc2)[C@@]12C(=O)N(C(=O)OCCOC)c1ccc(C#CC3(O)CCCCCC3)cc12`, the composite z-score is -0.227.

The compound `CN(C)C(=O)[C@@]1(Cc2ccccc2CN=[N+]=[N-])N=C(c2ccc(OCCCO)cc2)O[C@H]1c1ccccc1CN=[N+]=[N-]` displayed a composite z-score of 0.832.

`O=C1O[C@@H](c2ccccc2)[C@@H](c2ccccc2)N2[C@@H](c3ccc(O)cc3)[C@]3(C(=O)Nc4ccc(C#CC5=CCCCC5)cc43)[C@@H](C(=O)NC[C@H](O)c3ccccc3)[C@H]12` yielded a composite z-score of 0.603.

`CC(C)(C)OC(=O)CC[C@]1(C(=O)NCc2ccccc2)N=C(c2ccc(OCCCO)cc2)O[C@H]1c1ccccc1CN=[N+]=[N-]` displayed a composite z-score of 0.242.

`CC(C)C[C@@H]1NC(=O)[C@@H]2C[C@H](C(=O)NCCCCN(C)C)[C@H](c3cccc(OCCO)c3)N2C1=O` had a composite z-score of -0.224.
